Sampled rows, rich in hits. Any-hit rate of the full collection: about 2.4%.
POLI inh: qHTS for Inhibitors of Polymerase Iota | AID 588590, 2011 | Pol iota fluorescent replication assay, 10 min | Potency, µM (series often up to 115 µM), without a hit: top-dose activity, negative = inhibition, actives largely listed as inhibitors | 390,000 tested, 1% active | DNA polymerase iota (Homo sapiens), Q9UNA4; further: potency means the concentration at half of the fitted maximal effect
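Fluorescent replication assay read twice, at 0 min and 10 min after adding 50 nM (final) substrate. Enzyme (10 nM) and compounds were first incubated 15 min at room temperature; enzyme-free buffer wells were negative controls.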
FEN1 inh: qHTS Assay for the Inhibitors of Human Flap endonuclease 1 (FEN1); 390,000 tested, 0.35% active; Potency, µM (top dose mostly 114 µM), without a hit: at the top dose activity change, negative = inhibition, hits mostly inhibitors; Recombinant FEN1 flap cleavage, fluorescence, 15 min; P39748; further: potency means the concentration at half of the fitted maximal effect; on the % scale 0 is the no-effect control and ±100 the full control effect; nearly all actives have a fitted effect of over 65% in size
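With each library titrated from low to high concentration, compounds met 10 nM FEN1 for 15 min at room temperature before 50 nM substrate was added; readings at 0 and 15 min fed four-parameter Hill curve fits.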
Pol eta inh-1: qHTS for Inhibitors of Polymerase Eta; DNA polymerase eta (Homo sapiens), Q9Y253; recombinant Pol eta, fluorescent DNA replication assay; Potency, µM (titrated, usually from 114 µM), for the others: top-dose activity change, negative = inhibition, actives largely listed as inhibitors; 390,000 tested, 1.2% active; AID 588591, 2011; further: potency means the concentration at half of the fitted maximal effect; on the % scale 0 is the no-effect control and ±100 the full control effect
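Fluorescent replication assay: 50 nM final substrate added after a 15 min room-temperature compound preincubation with 10 nM enzyme. Signal taken at 0 min and again at 10 min.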
Pol beta inh: qHTS Assay for Inhibitors of DNA Polymerase Beta; P06746; Pol beta primer extension/strand displacement, fluorescence kinetic; Potency, µM (highest dose often 114 µM), inactives show at the highest dose activity change, negative = inhibition, most hits filed as inhibitors; 340,000 tested, 1.3% active; AID 485314, 2010; further: potency means the concentration at half of the fitted maximal effect; on the % scale 0 is the no-effect control and ±100 the full control effect
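Kinetic readout of DNA synthesis with strand displacement by Pol beta. Compound and 10 nM enzyme sit 15 min at room temperature; 50 nM substrate starts the reaction, read immediately and at 10 min.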
WRN helicase inh: qHTS for Inhibitors of WRN Helicase; Potency, µM (highest dose often 114 µM), for the others: top-dose activity change, negative = inhibition, usual class: inhibitors; 360,000 tested, 0.46% active; WRN helicase unwinding, fluorescent forked duplex, kinetic; further: potency means the concentration at half of the fitted maximal effect; on the % scale 0 is the no-effect control and ±100 the full control effect; nearly all actives have a fitted effect of over 55% in size
Target sequence (Q14191 whole entry, looked up): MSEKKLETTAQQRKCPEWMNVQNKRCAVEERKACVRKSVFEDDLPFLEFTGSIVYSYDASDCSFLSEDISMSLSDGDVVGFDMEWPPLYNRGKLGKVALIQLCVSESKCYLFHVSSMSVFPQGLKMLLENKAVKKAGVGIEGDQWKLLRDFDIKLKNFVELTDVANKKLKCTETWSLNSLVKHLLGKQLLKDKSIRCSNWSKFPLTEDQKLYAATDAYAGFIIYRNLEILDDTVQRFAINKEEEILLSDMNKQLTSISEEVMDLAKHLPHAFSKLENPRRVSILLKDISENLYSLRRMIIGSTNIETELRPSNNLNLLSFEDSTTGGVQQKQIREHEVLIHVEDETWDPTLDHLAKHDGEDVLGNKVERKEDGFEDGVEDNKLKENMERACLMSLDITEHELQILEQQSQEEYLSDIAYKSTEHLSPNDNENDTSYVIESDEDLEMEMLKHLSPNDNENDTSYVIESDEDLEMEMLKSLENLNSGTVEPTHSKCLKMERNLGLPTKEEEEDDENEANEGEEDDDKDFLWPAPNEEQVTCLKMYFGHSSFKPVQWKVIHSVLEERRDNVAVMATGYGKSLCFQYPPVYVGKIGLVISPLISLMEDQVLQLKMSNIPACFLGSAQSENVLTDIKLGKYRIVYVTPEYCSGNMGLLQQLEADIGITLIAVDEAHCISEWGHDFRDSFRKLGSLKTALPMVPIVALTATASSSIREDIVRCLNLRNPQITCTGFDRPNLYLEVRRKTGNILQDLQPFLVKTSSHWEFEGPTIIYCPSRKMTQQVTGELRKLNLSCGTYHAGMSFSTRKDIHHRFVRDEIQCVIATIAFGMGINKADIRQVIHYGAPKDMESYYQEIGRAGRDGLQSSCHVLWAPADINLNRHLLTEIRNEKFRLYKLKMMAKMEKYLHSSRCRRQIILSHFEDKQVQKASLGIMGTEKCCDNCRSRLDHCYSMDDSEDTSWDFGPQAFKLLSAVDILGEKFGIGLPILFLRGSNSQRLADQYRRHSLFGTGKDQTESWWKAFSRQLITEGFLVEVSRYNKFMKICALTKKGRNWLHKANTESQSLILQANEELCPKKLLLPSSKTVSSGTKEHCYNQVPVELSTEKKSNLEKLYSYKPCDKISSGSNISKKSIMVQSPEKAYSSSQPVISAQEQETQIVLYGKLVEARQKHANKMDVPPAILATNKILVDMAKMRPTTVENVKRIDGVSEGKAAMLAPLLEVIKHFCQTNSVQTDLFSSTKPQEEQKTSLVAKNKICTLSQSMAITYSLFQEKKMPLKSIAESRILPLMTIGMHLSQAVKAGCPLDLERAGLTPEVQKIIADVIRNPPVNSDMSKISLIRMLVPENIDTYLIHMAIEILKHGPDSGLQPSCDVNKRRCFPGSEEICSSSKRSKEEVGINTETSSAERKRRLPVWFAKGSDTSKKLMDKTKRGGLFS
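WRN at 20 nM final was preincubated with compound for 15 min at room temperature; reaction started with 100 nM forked duplex oligonucleotide carrying fluorophore and quencher plus 2 mM ATP (final). Unwinding followed kinetically by red fluorescence (ex 525/em 598 nm).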
Pol kappa inh-1: qHTS for Inhibitors of Polymerase Kappa. 400,000 tested, 0.53% active. purified Pol kappa, fluorescent DNA synthesis assay, 10 min. DNA polymerase kappa (Homo sapiens), Q9UBT6. Potency, µM (highest dose often 107 µM), for the others: top-dose activity, negative = inhibition, usual class: inhibitors. AID 588579, 2011; further: potency means the concentration at half of the fitted maximal effect; on the % scale 0 is the no-effect control and ±100 the full control effect
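Pol kappa 10 nM + cpd, 15 min RT; start w/ substrate 50 nM final; fluorescence kinetic read, 0 and 10 min. Neg ctrl: buffer, no enzyme.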
GALK inh confirm: Confirmation Assay for Inhibitors of Human Galactokinase (GALK). purified GALK, Kinase-Glo ATP depletion luminescence. 150 tested, 70% active. Potency, µM (doses to about 115 µM), for inactives: at the highest dose activity, negative = inhibition, most hits filed as inhibitors. AID 2015, 2009. shares compounds with Pol eta inh-1
GALK redox cs: Confirmatory Assay for Inhibitors of Human Galactokinase (GALK): Phenol-HRP redox assay counterscreen; Phenol red-HRP H2O2 redox cycling, absorbance 600 nm; shares compounds with Pol eta inh-1; 150 tested, 40% active; AID 2035, 2009; Potency, µM (doses to about 115 µM), for the others: at the top dose activity change, negative = H2O2 signal, hits mostly inhibitors
HEK293 viability: Secondary Assay for Inhibitors of Human Galactokinase (GALK): HEK-293 Cell Viability Assay. shares compounds with Pol eta inh-1. HEK-293 viability, ATP luminescence (CellTiter-Glo), 24/48 h. Potency, µM (highest dose often 46.1 µM), for inactives: at the top dose activity change, negative = cytotoxicity, hits mostly inhibitors. 170 tested, 10% active. AID 2547, 2010; further: potency means the concentration at half of the fitted maximal effect; on the % scale 0 is the no-effect control and ±100 the full control effect
Pol kappa inh-2: qHTS for Inhibitors of Polymerase Kappa: Confirmatory Assay for Cherry-picked Compounds; shares compounds with Pol eta inh-1; purified Pol-kappa, fluorescent strand-displacement substrate; Potency, µM, most hits filed as inhibitors; 920 tested, 76% active; AID 720501, 2013; further: potency means the concentration at half of the fitted maximal effect
Pol eta inh-2: qHTS for Inhibitors of Polymerase Eta: Confirmatory Assay for Cherry-picked Compounds. Potency, µM, hits mostly inhibitors. shares compounds with Pol eta inh-1. 2,600 tested, 64% active. Pol eta primer extension, TAMRA/BHQ fluorescence, 10 min. AID 720502, 2013; further: potency means the concentration at half of the fitted maximal effect
The depositor's hits bear a star; ? = inconclusive; / = not tested or not shown; [ ] = remark or other dose. The call rests on the fitted dose curve; in most records, active means well fitted curve in the direction sought with a large enough effect; inconclusive means small, poorly fitted or top-dose-only effect, or another doubt; inactive means no such curve, though single readings can be large; an effect the other way counts as inactive or inconclusive.

SMILES	POLI inh	FEN1 inh	Pol eta inh-1	Pol beta inh	WRN helicase inh	Pol kappa inh-1	Pol eta inh-2	others
O=C(/C=C/c1ccc(Cl)cc1Cl)c1ccc[nH]1	17%	8%	-13%	14%	4%	6%	/
CCCCCCCCC(=O)c1c(OC)oc(C=O)cc1=O	/	/	22µM*	/	-13%[11.6 µM]	/	?	Pol kappa inh-2=?
CC(=O)Oc1cccc(/C=c2\sc3nc(-c4ccco4)nn3c2=O)c1	?	-6%	13µM*	22µM*	?	?	48*
CC(=O)Nc1ccc(C=NNc2ccc([N+](=O)[O-])cc2S(=O)(=O)Nc2ccccc2C(=O)O)cc1	?	?	50µM*	/	-30%	-43%	/	Pol kappa inh-2=?
CCC(=O)OC1(C)C(=O)C=C2C=C(CCCC(=O)OC)OC=C2C1=O (stereo not drawn)	?	?	25µM*	/	-16%[11.6 µM]	?	54*
COc1ccc(C(C(=O)NC2CCCC2)N(C(=O)c2snc(C(N)=O)c2N)c2cccc(O)c2)cc1 (stereo not drawn)	?	?	22µM*	40µM*	-10%[11.6 µM]	79µM*	76*	Pol kappa inh-2=?
Cc1cc(/C=C2\SC(=S)NC2=O)c(C)n1-c1cccc(O)c1	?	-30%	35µM*	45µM*	?	-18%	?
COC(=O)C1=C(O)/C(=C\c2ccc(CNS(=O)(=O)c3ccc(Cl)cc3)o2)N=C1C	?	-10%	?	25µM*	?	79µM*	?
Cc1ccc(C)c(OCC(=O)Nc2cc(NC(=O)COc3cc(C)ccc3C)cc(C(=O)O)c2)c1	?	-25%	50µM*	0%	?	-13%	67*
CS(=O)(=O)Oc1ccc(Br)c2cccnc12	29%	21%	-13%	30%	5%	-1%	/
O=C(O)c1ccc(-n2ncc(Cl)c(Cl)c2=O)cc1	/	/	22µM*	/	-10%[11.6 µM]	/	48*	Pol kappa inh-2=30*
O=C(O)CCc1ccc(S(=O)(=O)Nc2cc(C(F)(F)F)ccc2N2CCCC2)cc1	25µM*	-8%	22µM*	/	?	?	60*	Pol kappa inh-2=?
Cc1ccc(C(=O)NCc2occc2C(=O)O)o1	?	-2%	28µM*	20µM*	-7%[11.6 µM]	?	30*	Pol kappa inh-2=24*
Cc1ccc(S(=O)(=O)N2CCN(c3nc(-n4cccn4)nc4ccccc34)CC2)cc1	?	?	/	/	/	-3%	/
O=S1(=O)CCO[C@H]2CCCC[C@@H]2N1Cc1ccc(Cl)cc1	24%	-15%	/	/	/	-16%	/
C=C1c2ccccc2O[C@H](C(=O)OCC)C1OC (mixture of isomers)	/	/	/	/	/	-11%	/
Cc1ccc(N2NC(=O)/C(=C/c3ccc(-c4ccc(Cl)c(C(=O)O)c4)o3)C2=O)cc1C	?	-1%	?	-2%	-19%[11.6 µM]	-44%	/	Pol kappa inh-2=?
CCOCCCNC(=O)c1ccc(NC(=O)N2CCCCc3ccccc32)cc1	30%	17%	-4%	3%	/	5%	/
COc1c(CC=C(C)C)cc(C2CC(=O)c3c(O)cc(O)cc3O2)cc1CC=C(C)C (stereo not drawn)	-6%	?	-21%	-30%	-7%	-12%	/
Cc1cc(C)nc(NS(=O)(=O)c2ccc(-n3cccc3)cc2)n1	?	-24%	10µM*	32µM*	?	79µM*	54*
COc1ccc2cc(C(N)=O)c(=Nc3ccc(C)cc3)oc2c1	45%	-1%	-3%	18%	1%	-11%	/	GALK inh confirm=-15%;GALK redox cs=-4%;HEK293 viability=?
COc1ccc(CN(Cc2ccccc2)C(=O)c2ccno2)cc1COc1ccc(NC(C)=O)cc1	40µM*	-9%	/	/	/	79µM*	?
O=C(CCc1nnc2ccc(NCc3ccco3)nn12)Nc1ccccn1	20%	7%	28µM*	?	-3%[11.6 µM]	5%	?
CC12CCC3c4ccc(OCc5ccccc5)cc4CCC3C1CC(O)C2O (stereo not drawn)	/	/	/	/	/	-5%[60.1 µM]	/
COc1ccc(NC(=O)N/C=C/c2ccco2)cc1	?	-25%	45µM*	25µM*	-7%[11.6 µM]	?	?
SMILES	POLI inh	FEN1 inh	Pol eta inh-1	Pol beta inh	WRN helicase inh	Pol kappa inh-1	Pol eta inh-2	others
O=C(O)CN1C(=O)C(=O)N(Cc2ccc(Cl)c(Cl)c2)C1=O	32%	14%	-13%	-4%	4%	-6%	/
Cc1cccc2c1-c1sc(C(=O)N(C)c3cccc(C(F)(F)F)c3)cc1CO2	37%	0%	-26%	?	/	6%	/
c1ccc(Nc2c(-c3ccco3)nc3ccccn23)cc1	46%	1%	-7%	3%	1%	-5%	/
S=C(NCc1ccco1)NCc1ccco1	?	-1%	?	/	-4%[11.6 µM]	?	?
Cc1ccc2cc(/C=N/NC(=O)c3ccccc3O)c(Cl)nc2c1	7%	-16%	16µM*	3%[57.1 µM]	50µM*	-9%	?
Cc1ccnc(SCC(=O)Nc2oc(-c3ccccc3)c(-c3ccccc3)c2C#N)n1	-8%	0%	-14%	13%	-18%	-16%	/
Cc1cc(C)c2c(=O)[nH]c(SCC(=O)Nc3ccccc3)nc2n1	-2%	6%	9%	1%	-13%	-10%	/
Cc1ccccc1NC(=O)CSc1nc2nccnc2c(=O)n1CCc1c[nH]c2ccccc12	1%	18%	24%	-11%	/	-13%	/
CC1(OC(=O)C2CCCC2)C(=O)C=C2C=C(c3ccsc3)N(Cc3ccco3)C=C2C1=O (stereo not drawn)	?	?	-14%	?	-14%	25µM*	2.4*
C[C@H]1C=CC(=O)C[C@H]1c1c(F)cccc1Cl	-23%	15%	/	/	/	-3%	/
